# Test results published in PubChem BioAssay (NCATS).
# Several values for one entry are separate records, joined by “and”; a condition that tells them apart may be missing. Equal entries are not always repeated. Records with an inconclusive call do not appear. Entries that show only a call come without a potency. Where a structure was tested more than once in an assay, its records may differ in their call. Activity calls are given as the source filed them. Unless noted, the call rests on the fitted dose curve; in most records, active means well fitted curve in the direction sought with a large enough effect; inconclusive means small, poorly fitted or top-dose-only effect, or another doubt; inactive means no such curve, though single readings can be large; an effect the other way counts as inactive or inconclusive.
# Columns and labels:
# [1] = NCATS anti-infectives library activity on HEK293 viability as a counter-qHTS vs the C. elegans viability qHTS (AID 1745854);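 further: HEK293 cells exposed to compounds for 24 hr before the viability read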
# Summary of the method: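 Compound titrations (final up to 41.7 uM) were incubated with HEK293 cells for 24 hr at 37C under 5% CO2. Viable cells were quantified with CellTiter-Glo after 10 min at ambient temperature.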
# [2] = target: Phospholipid hydroperoxide glutathione peroxidase GPX4 (Homo sapiens) (UniProt P36969); test: Primary qHTS Assay for Inhibitors of Recombinant Selenoprotein Glutathione Peroxidase 4 (GPX4) (AID 1845192); further: nearly all actives have a fitted effect of over 65% in size; further: potency means the concentration at half of the fitted maximal effect
# Summary of the method: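 NADPH consumption followed by fluorescence at 340/450 nm, t=0 and after 15 min at room temperature. Reaction started with cumene hydroperoxide (0.5 mM final) after 30 min compound–GPX4 preincubation; final 200 nM GPX4, 100 nM GR, 1 mM GSH, 0.5 mM NADPH.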
# [3] = Quantitative High-Throughput drug screen in 47 multiple myeloma cell lines against the NCATS MIPE library collection: FR4_PLB cell viability assay (AID 1918924; further: nearly all actives have a fitted effect of over 35% in size; further: potency means the concentration at half of the fitted maximal effect)
# Summary of the method: (§1)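 Approved and investigational drugs from MIPE 4.0 were added by pin tool to 500 cells per well. After 48 hours at 37C, ATP-based CellTiter-Glo luminescence indicated remaining viability.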
# [4] = Quantitative High-Throughput drug screen in 47 multiple myeloma cell lines against the NCATS MIPE library collection: Delta47_JCRB cell viability assay (AID 1918925; further: nearly all actives have a fitted effect of over 45% in size; further: potency means the concentration at half of the fitted maximal effect)
# Summary of the method: as §1
# [5] = Quantitative High-Throughput drug screen in 47 multiple myeloma cell lines against the NCATS MIPE library collection: EJM_DSMZ cell viability assay (AID 1918926; further: nearly all actives have a fitted effect of over 30% in size; further: potency means the concentration at half of the fitted maximal effect)
# Summary of the method: as §1
# [6] = target: Guanidinoacetate N-methyltransferase (Homo sapiens) (UniProt Q14353); test: Confirmatory Screen for Target Class Profiling of Small Molecule Inhibitors of Methyltransferases (AID 1745852; calls by dose curve; further: potency means the concentration at half of the fitted maximal effect); details: MTase-Glo luminescence, SAH detection, recombinant enzyme; activity change, negative = inhibition: at 57.3 µM (top of the series) unless noted
# [7] = target: Nicotinamide N-methyltransferase (Homo sapiens) (UniProt P40261); test: as above; details: MTase-Glo luminescence, SAH detection, recombinant enzyme; measured here: NNMT max response; stronger effect = lower value
# [8] = target: Phenylethanolamine N-methyltransferase (Homo sapiens) (UniProt P11086); test: as above; details: MTase-Glo luminescence, SAH detection, recombinant enzyme; measured here: PNMT max response; stronger effect = lower value
# [9] = target: Metallo-beta-lactamase type 2 (Klebsiella pneumoniae) (UniProt C7C422); test: qHTS to identify inhibitors of the New Delhi Metallo-beta-lactamase (NDM): assay validation screen against the NCATS LOPAC Collection (AID 1794843);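 further: nitrocefin turnover by NDM-1 measured as 485 nm absorbance at plateau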
# Summary of the method: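 Enzyme 2 nM final, 50 mM HEPES pH 7.0, 1 uM ZnSO4, 0.01% Tween20; cpds in DMSO, preincub w/ enzyme; + nitrocefin (50 uM stock); A485 at plateau; no-enzyme column as blank.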
# [10] = target: Glutathione peroxidase 1 (Homo sapiens) (UniProt P07203); test: Primary qHTS Assay for Inhibitors of Recombinant Selenoprotein Glutathione Peroxidase 1 (GPX1) (AID 1845191); further: nearly all actives have a fitted effect of over 65% in size
# Summary of the method: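 NADPH consumption tracked by fluorescence at 340/450 nm between t=0 and t=15 min, room temperature. Final mix: 10 nM GPX1, 100 nM glutathione reductase, 1 mM GSH, 0.5 mM NADPH, 0.5 mM cumene hydroperoxide, 0.01% BSA; 30 min compound–enzyme preincubation.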
# [11] = target: Luciferin 4-monooxygenase (Photinus pyralis) (UniProt P08659); test: Primary firefly luciferase (FLuc) qHTS assay for identification of artifact compounds. (AID 1845220); further: nearly all actives have a fitted effect of over 60% in size
# Summary of the method: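 Cell-free, 1536-well qHTS. Buffer pH 7.6 with 0.01% Tween-20 and 0.05% BSA; 10 uM D-luciferin, 10 uM ATP; 10 nM P. pyralis luciferase; luminescence after 5 min.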
# [12] = Primary fluorescence-based thiol-reactive (MSTI) qHTS assay for identification of artifact compounds. (AID 1845221);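 further: thiol-reactive compounds lower the probe fluorescence signal; nearly all actives have a fitted effect of over 65% in size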
# Summary of the method: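 Thiol-reactive compounds detected by quenching of 4 uM MSTI fluorescence (525/598 nm) after 1 h room-temperature dark incubation in PBS pH 7.4, 2% DMSO. qHTS titration; percent inhibition Hill-fitted against Acetyl-MSTI/MSTI controls.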
# [13] = test system: Nanoluciferase (engineered Oplophorus gracilirostris luciferase); test: Primary Nanoluciferase (NLuc) qHTS assay for identification of artifact compounds. (AID 1845222)
# Summary of the method: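 Compounds are pinned into diluted (1:55) conditioned medium of NLuc-expressing S16 cells and held 15 min at room temperature protected from light. Nano-Glo substrate follows, and luminescence is read 5 min later.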
# [14] = Primary redox qHTS assay for identification of artifact compounds. (AID 1845223)
# Summary of the method: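 Redox-cycling detection via DTT (250 uM final) oxidation coupled to Amplex Red (25 uM)/HRP (250 mU/mL) in HBSS. 15 min preincubation plus 30 min after DTT, room temperature. Ex/Em 525/598 nm; 4-parameter Hill fit against DMSO and 10 uM DA3003.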
# [15] = NCATS anti-infectives library activity on the primary C. elegans qHTS viability assay (AID 1745855; calls by dose curve)
# Summary of the method: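 Titration-based screen in worms: eggs hatched overnight in M9, L1 larvae fed TOP10 capsules in S medium with compound, incubated 21 °C for 7 days; fluorescent objects gated by size and intensity at days 0, 3 and 7.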
# Phospholipid hydroperoxide glutathione peroxidase GPX4 (Homo sapiens), sequence (P36969 whole entry, looked up): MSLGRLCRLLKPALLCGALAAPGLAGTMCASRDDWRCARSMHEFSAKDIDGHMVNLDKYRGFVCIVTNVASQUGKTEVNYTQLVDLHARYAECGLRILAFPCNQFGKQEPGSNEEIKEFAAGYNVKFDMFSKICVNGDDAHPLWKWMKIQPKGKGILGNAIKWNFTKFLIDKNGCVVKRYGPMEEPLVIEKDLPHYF
# Glutathione peroxidase 1 (Homo sapiens), sequence (P07203 whole entry, looked up): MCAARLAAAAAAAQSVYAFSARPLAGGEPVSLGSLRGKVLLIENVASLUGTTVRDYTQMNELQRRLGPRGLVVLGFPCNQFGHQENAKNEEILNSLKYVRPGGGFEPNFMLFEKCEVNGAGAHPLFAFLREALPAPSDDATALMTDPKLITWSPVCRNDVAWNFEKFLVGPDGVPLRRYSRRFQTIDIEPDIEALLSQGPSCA
# Phenylethanolamine N-methyltransferase (Homo sapiens), sequence (P11086 whole entry, looked up): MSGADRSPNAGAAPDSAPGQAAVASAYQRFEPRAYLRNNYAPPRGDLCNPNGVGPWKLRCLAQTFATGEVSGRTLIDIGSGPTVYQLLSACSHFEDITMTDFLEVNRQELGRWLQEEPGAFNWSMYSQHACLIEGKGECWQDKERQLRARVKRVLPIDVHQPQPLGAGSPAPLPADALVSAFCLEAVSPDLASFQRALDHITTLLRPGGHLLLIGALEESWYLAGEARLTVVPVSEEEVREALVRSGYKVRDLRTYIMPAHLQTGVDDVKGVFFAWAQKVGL
# Metallo-beta-lactamase type 2 (Klebsiella pneumoniae), sequence (C7C422 whole entry, looked up): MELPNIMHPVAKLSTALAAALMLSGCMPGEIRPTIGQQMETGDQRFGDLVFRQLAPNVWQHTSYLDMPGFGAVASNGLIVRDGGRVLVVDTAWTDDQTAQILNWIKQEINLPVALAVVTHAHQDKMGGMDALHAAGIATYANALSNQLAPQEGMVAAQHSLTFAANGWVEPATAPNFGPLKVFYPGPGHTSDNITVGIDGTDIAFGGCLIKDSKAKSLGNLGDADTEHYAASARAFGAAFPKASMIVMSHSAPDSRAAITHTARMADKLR
# Nicotinamide N-methyltransferase (Homo sapiens), sequence (P40261 whole entry, looked up): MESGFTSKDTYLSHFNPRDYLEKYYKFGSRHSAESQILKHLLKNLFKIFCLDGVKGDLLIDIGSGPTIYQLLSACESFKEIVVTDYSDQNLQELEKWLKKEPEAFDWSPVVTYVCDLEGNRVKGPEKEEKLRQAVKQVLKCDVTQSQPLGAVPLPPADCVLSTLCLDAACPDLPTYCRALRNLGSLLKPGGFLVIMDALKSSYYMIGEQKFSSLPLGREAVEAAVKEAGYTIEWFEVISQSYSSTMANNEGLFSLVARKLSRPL
compound,measurement,setting,value
NC(=O)c1ccc(I)c([N+](=O)[O-])c1,outcome,[1],inactive
same,Potency,[2],inactive
same,Potency,[3],inactive
same,Potency,[4],18.7 µM (active)
same,Potency,[5],inactive
Oc1ccc(C2CNCCc3c2cc(O)c(O)c3Cl)cc1 (stereo not given),Potency,[6],27.3 µM (active)
same,activity,[7],-15.5%
same,activity,[8],-4.58%
same,outcome,[9],inactive
same,Potency,[10],inactive
same,Potency,[2],inactive
same,Potency,[3],inactive
same,Potency,[4],inactive
same,Potency,[5],inactive
C[C@]1(c2nc3c(C(N)=O)cccc3[nH]2)CCCN1,outcome,[1],inactive
same,Potency,[10],inactive
same,Potency,[2],inactive
same,Potency,[3],inactive
same,Potency,[5],inactive
CC(C)(Sc1ccc(CCN(CCCCC2CCCCC2)C(=O)NC2CCCCC2)cc1)C(=O)O,"activity change, negative = inhibition",[6],2.53%
same,activity,[7],-46.1%
same,activity,[8],-8.68%
same,outcome,[9],inactive
same,Potency,[10],inactive
same,Potency,[2],inactive and 6.4 µM (active)
same,Potency,[11],inactive
same,Potency,[12],inactive
same,outcome,[13],inactive
same,outcome,[14],inactive
Nc1nc2[nH]cc(CCc3ccc(C(=O)N[C@@H](CCC(=O)O)C(=O)O)cc3)c2c(=O)[nH]1,outcome,[1],inactive
same,Potency,[10],inactive
same,Potency,[2],inactive
same,Potency,[4],inactive
same,Potency,[5],inactive
CCCS(=O)(=O)Nc1ccc(F)c(C(=O)c2c[nH]c3ncc(-c4ccc(Cl)cc4)cc23)c1F,"activity change, negative = inhibition",[6],-0.0685%
same,activity,[7],-26%
same,activity,[8],-12.4%
same,Potency,[2],inactive
same,Potency,[11],inactive
same,Potency,[12],inactive
same,outcome,[13],inactive
same,outcome,[14],inactive
same,Potency,[4],8.33 µM (active)
CCc1cncnc1N1CCN(Cc2nc3ccc(C(F)(F)F)cc3[nH]2)CC1,"activity change, negative = inhibition",[6],5.86%
same,activity,[7],-37.3%
same,activity,[8],-14.9%
same,outcome,[9],inactive
same,Potency,[10],inactive
same,Potency,[2],inactive
same,Potency,[11],inactive
same,outcome,[13],inactive
same,outcome,[14],inactive
same,Potency,[4],13.2 µM (active)
OC[C@H](Cc1ccccc1)Nc1nc(Oc2ccc3c(c2)CCC3)nc2c1ncn2Cc1ccc(-c2ccccc2)cc1,"activity change, negative = inhibition",[6],-8.58%
same,activity,[7],-17.3%
same,activity,[8],-16%
same,Potency,[10],inactive
same,Potency,[2],inactive
same,Potency,[3],inactive
same,Potency,[5],inactive
O=C1CCC(N2C(=O)c3ccccc3C2=O)C(=O)N1 (stereo not given),outcome,[1],inactive
same,outcome,[9],inactive
same,Potency,[10],inactive
same,Potency,[2],inactive
same,Potency,[3],inactive
same,Potency,[4],inactive
same,Potency,[5],inactive
CS(=O)(=O)c1cccc(CNc2nc(Nc3ccc4c(c3)CCC(=O)N4)ncc2C(F)(F)F)c1,"activity change, negative = inhibition",[6],-3.15% and 1.66%
same,activity,[7],-47.6% and -27.3%
same,activity,[8],-7.63% and -9.92%
same,outcome,[9],inactive
same,Potency,[11],inactive
same,Potency,[12],inactive
same,outcome,[13],inactive
same,Potency,[4],18.7 µM (active)
same,Potency,[5],23.5 µM (active)
C#Cc1cccc(Nc2ncnc3cc(OCCOC)c(OCCOC)cc23)c1,Potency,[15],inactive
same,Potency,[10],inactive
same,Potency,[2],inactive
same,Potency,[11],inactive
same,outcome,[13],inactive
same,outcome,[14],inactive
same,Potency,[3],16.6 µM (active)
same,Potency,[4],4.18 µM (active)
same,Potency,[5],6.62 µM (active)
